# Reference: the supplement of paper PMC9135407
# Where “and” joins values, the source holds several entries; their conditions need not be identical. Equal entries are not always repeated. Structures can show the parent of a compound that is named as a salt. Hit rate of the full screen: of about 5,800 compounds, about 620 (11%) showed activity. For the sample, actives were picked, then their nearest neighbours and some compounds at random. Values without a mark were called inactive.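 Rule for the calls: active = score above a cut-off or among the top three wells of a plate; in these data no inactive exceeds 0.85.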
# Test system: primary human hepatic stellate cells (donor 1)
# Assay: scaled lipid accumulation score (0 = DMSO-like, 1 = nortriptyline-like); higher = stronger HSC inactivation (lipid re-accumulation), active = hit call of the paper
# Conditions: 48 h
# [1] = library stock concentration: 80 uM
# [2] = library stock concentration: 400 uM
# [3] = library stock concentration: 2 mM
# [4] = library stock concentration: 10 mM
# [5] = library stock concentration: 3.33 mM
# [6] = library stock concentration: 1 mM
compound,measurement,setting,value
CCCOc1ccc(C=C2SC(=O)NC2=O)cc1,scaled lipid accumulation score,[1],≤ -0.001
same,scaled lipid accumulation score,[2],≤ -0.001
same,scaled lipid accumulation score,[3],≤ -0.001
same,scaled lipid accumulation score,[4],≤ -0.001
OCC(O)CCO/N=C1\C(c2c(O)[nH]c3ccccc23)=Nc2ccccc21 (stereo not given) [Indirubin Derivative E804],scaled lipid accumulation score,[5],≤ 0
Fc1ccc([C@@H]2CCNC[C@H]2COc2ccc3c(c2)OCO3)cc1 [Paroxetine HCl] [listing 1 of 2 here],scaled lipid accumulation score,[4],0.355
Fc1ccc([C@@H]2CCNC[C@H]2COc2ccc3c(c2)OCO3)cc1 [Paroxetine hydrochloride],scaled lipid accumulation score,[4],0.808
Fc1ccc([C@@H]2CCNC[C@H]2COc2ccc3c(c2)OCO3)cc1 [Paroxetine],scaled lipid accumulation score,[4],0.634
c1ccc(N2CCN(CCCOc3ccc4c(c3)OCO4)CC2)cc1 [BP 554 maleate],scaled lipid accumulation score,[4],≤ 0
Cl.Fc1ccc([C@@H]2CCNC[C@H]2COc2ccc3c(c2)OCO3)cc1 [Paroxetine Hydrochloride],scaled lipid accumulation score,,1.22 (active)
Fc1ccc([C@@H]2CCNC[C@H]2COc2ccc3c(c2)OCO3)cc1 [Paroxetine HCl] [listing 2 of 2 here],scaled lipid accumulation score,library stock concentration: 6.1 mM,1.01 (active)
Fc1ccc([C@@H]2CCNC[C@H]2COc2ccc3c(c2)OCO3)cc1 [Paroxetine hydrochloride hemihydrate (MW = 374.83)],scaled lipid accumulation score,[4],0.836
Cl.Fc1ccc([C@@H]2CCNC[C@H]2COc2ccc3c(c2)OCO3)cc1 [Paroxetine HCl],scaled lipid accumulation score,[5],0.491 (active)
COc1cc(F)c(C(C)C)cc1-c1ccc(C(F)(F)F)cc1CN1C(=O)O[C@H](c2cc(C(F)(F)F)cc(C(F)(F)F)c2)[C@@H]1C [Anacetrapib (MK-0859)],scaled lipid accumulation score,[5],≤ 0
same,scaled lipid accumulation score,[4],≤ 0
C=C1C[C@@H](O)[C@H](/C=C/[C@@H](O)CCCCC)[C@H]1C/C=C\CCCC(=O)O [9-deoxy-9-methylene Prostaglandin E2],scaled lipid accumulation score,[6],0.01
Cc1cc(C)cc(NC(=O)Cc2ccc(OC(C)(C)C(=O)O)cc2)c1 [Efaproxiral Sodium],scaled lipid accumulation score,[5],≤ 0
same,scaled lipid accumulation score,[4],≤ -0.001
O=C1Cc2c([nH]c3ccc([N+](=O)[O-])cc23)-c2ccccc2N1 [Alsterpaullone],scaled lipid accumulation score,[5],≤ 0
COc1ccc(/C=C/C(=O)Nc2c(O)cccc2C(=O)O)cc1OC,scaled lipid accumulation score,[6],≤ 0
O=C(c1ccccc1)c1ccc2n1CCC2C(=O)O (stereo not given) [Ketorolac],scaled lipid accumulation score,[5],≤ 0
same,scaled lipid accumulation score,[4],≤ 0
O=C(c1ccccc1)c1ccc2n1CCC2C(=O)O (stereo not given),scaled lipid accumulation score,[4],≤ 0
O=C(c1ccccc1)c1ccc2n1CCC2C(=O)O (stereo not given) [Ketorolac tris salt],scaled lipid accumulation score,[4],≤ -0.055
O=C(c1ccccc1)c1ccc2n1CCC2C(=O)O (stereo not given) [Ketorolac tromethamine],scaled lipid accumulation score,,≤ 0
same,scaled lipid accumulation score,library stock concentration: 5.3 mM,≤ 0
same,scaled lipid accumulation score,[4],0.024
O=C(c1ccccc1)c1ccc2n1CCC2C(=O)O (stereo not given) [Ketorolac (tromethamine salt)],scaled lipid accumulation score,[6],≤ 0
O=C(c1cccnc1)N1CCOCC1,scaled lipid accumulation score,[4],0.163
COC(=O)[C@]12CCC(C)(C)C[C@H]1[C@H]1C(=O)C=C3[C@@]4(C)C=C(C#N)C(=O)C(C)(C)[C@@H]4CC[C@@]3(C)[C@]1(C)CC2 [Bardoxolone Methyl],scaled lipid accumulation score,[5],0.195
same,scaled lipid accumulation score,[4],0.183
CC(C)OC(=O)CCC/C=C\C[C@@H]1[C@@H](/C=C/[C@@H](O)COc2cccc(C(F)(F)F)c2)[C@H](O)C[C@@H]1O,scaled lipid accumulation score,[4],≤ 0
O=C(/C=C\n1cnc(-c2cc(C(F)(F)F)cc(C(F)(F)F)c2)n1)NNc1cnccn1,scaled lipid accumulation score,[5],≤ -0.009
same,scaled lipid accumulation score,[4],0.384
CC1(C)S[C@@H]2[C@H](NC(=O)[C@H](NC(=O)N3CCN(S(C)(=O)=O)C3=O)c3ccccc3)C(=O)N2[C@H]1C(=O)O [Mezlocillin Sodium],scaled lipid accumulation score,[5],≤ 0
same,scaled lipid accumulation score,[4],0.043
C[C@@H](CN1CCC(n2c(=O)[nH]c3cc(Cl)ccc32)CC1)NC(=O)c1ccc2ccccc2c1.Cl,scaled lipid accumulation score,[4],1.12 (active)
O=C(NCCN1CCC(n2c(=O)[nH]c3cc(Cl)ccc32)CC1)c1ccc(F)cc1 [Halopemide],scaled lipid accumulation score,[6],≤ 0
C[C@@H](CN1CCC(n2c(=O)[nH]c3cc(Cl)ccc32)CC1)NC(=O)c1ccc2ccccc2c1,scaled lipid accumulation score,[6],0.02
"Brc1ccc(C2CN3CCSC3=N2)cc1 (single isomer, unassigned; (-)) [(-)-p-Bromotetramisole Oxalate]",scaled lipid accumulation score,[5],≤ -0.009
same,scaled lipid accumulation score,[4],0.192
C=CCNC(=O)c1cc([N+](=O)[O-])cc2c(=O)[nH]c(Nc3ccc(Cl)c(Cl)c3)nc12,scaled lipid accumulation score,[4],0.02
Cc1nc(-c2ccccc2)c(-c2ccncc2)o1,scaled lipid accumulation score,[5],≤ 0
CO[C@@H](C(=O)N1Cc2[nH]nc(NC(=O)c3ccc(N4CCN(C)CC4)cc3)c2C1)c1ccccc1 [listing 1 of 2 here],scaled lipid accumulation score,[2],≤ -0.005
same,scaled lipid accumulation score,[3],≤ -0.005
same,scaled lipid accumulation score,[5],0.533
same,scaled lipid accumulation score,[4],0.779
CO[C@@H](C(=O)N1Cc2[nH]nc(NC(=O)c3ccc(N4CCN(C)CC4)cc3)c2C1)c1ccccc1 [listing 2 of 2 here],scaled lipid accumulation score,[4],0.915 (active)
CCc1cccc(CC)c1NC(=O)N1Cc2[nH]nc(NC(=O)c3ccc(N4CCN(C)CC4)cc3)c2C1,scaled lipid accumulation score,[5],0.21
same,scaled lipid accumulation score,[4],0.34
O=C1c2c(O)cc(O)cc2O[C@H](c2ccc(O)c(O)c2)[C@H]1O,scaled lipid accumulation score,[4],≤ 0
OCc1ccccc1O [Salicyl alcohol],scaled lipid accumulation score,[4],≤ 0
same,scaled lipid accumulation score,library stock concentration: 16.1 mM,≤ 0
COc1ccc(S(=O)(=O)N(CCO)c2ccccc2CN(C)CC=Cc2ccc(Cl)cc2)cc1.O=P(=O)OO.[H] [KN-93 Phosphate],scaled lipid accumulation score,[4],1.07 (active)
COc1ccc(S(=O)(=O)N(CCO)c2ccccc2CN(C)C/C=C/c2ccc(Cl)cc2)cc1 [KN-93 Phosphate],scaled lipid accumulation score,[5],0.441
COc1ccc(S(=O)(=O)N(C(C)=O)c2ccccc2/C=C/c2cc[n+]([O-])cc2)cc1,scaled lipid accumulation score,[1],≤ -0.016
same,scaled lipid accumulation score,[2],≤ -0.016
same,scaled lipid accumulation score,[3],≤ -0.016
same,scaled lipid accumulation score,[5],≤ 0
same,scaled lipid accumulation score,[4],≤ 0 and 0.15
